Source: PubChem BioAssay (NCATS)
Records with an inconclusive call do not appear. The source made the active and inactive calls. Unless noted, calls follow the shape of the dose curve; as a rule, active = well fitted inhibition curve with a large enough effect; inconclusive = small, poorly fitted or top-dose-only effect; inactive = flat fitted curve, though single readings scatter. Where a SMILES comes first, the peptide text is derived from it. [ ]: non-standard residue; d: D form. pGlu = O=C1CC[C@@H](C(=O)O)N1; Thz = O=C(O)[C@@H]1CSCN1

Columns and labels:
[1] = qHTS profiling for inhibitors of Plasmodium falciparum proliferation (AID 504749); also: nearly all actives have a fitted effect of over 60% in size; also: potency is read from the fitted curve at half-maximal effect;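 as to activity, negative = inhibition: 0% = DMSO vehicle and full inhibition = artemisinin control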; details: P. falciparum in erythrocytes, SYBR Green DNA, 72 h, at 28.7 µM (top of the series)
How it was run: (§1)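 In a 72 h erythrocytic culture (37 C, humidified, 5% CO2) at 2.5% hematocrit and 0.3% starting parasitemia, compounds were tested; SYBR Green I in detergent lysis buffer stained parasite DNA overnight.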

3D7 = experiment: as above; details: P. falciparum in erythrocytes, SYBR Green DNA, 72 h; series mostly up to 28.7 µM
How it was run: as §1

7G8 = experiment: as above; details: P. falciparum in erythrocytes, SYBR Green DNA, 72 h; series mostly up to 28.7 µM
How it was run: as §1

AA1029 = experiment: as above; details: P. falciparum in erythrocytes, SYBR Green DNA, 72 h; series mostly up to 28.7 µM
How it was run: as §1

AS120 = experiment: as above; details: P. falciparum in erythrocytes, SYBR Green DNA, 72 h; series mostly up to 28.7 µM
How it was run: as §1

ATS189 = experiment: as above; details: P. falciparum in erythrocytes, SYBR Green DNA, 72 h; series mostly up to 28.7 µM
How it was run: as §1

ATS95 = experiment: as above; details: P. falciparum in erythrocytes, SYBR Green DNA, 72 h; series mostly up to 28.7 µM
How it was run: as §1

C2A = experiment: as above; details: P. falciparum in erythrocytes, SYBR Green DNA, 72 h; series mostly up to 28.7 µM
How it was run: as §1

CP185 = experiment: as above; details: P. falciparum in erythrocytes, SYBR Green DNA, 72 h; series mostly up to 28.7 µM
How it was run: as §1

CP191 = experiment: as above; details: P. falciparum in erythrocytes, SYBR Green DNA, 72 h; series mostly up to 28.7 µM
How it was run: as §1

CP192 = experiment: as above; details: P. falciparum in erythrocytes, SYBR Green DNA, 72 h; series mostly up to 28.7 µM
How it was run: as §1

CP194 = experiment: as above; details: P. falciparum in erythrocytes, SYBR Green DNA, 72 h; series mostly up to 28.7 µM
How it was run: as §1

CP201 = experiment: as above; details: P. falciparum in erythrocytes, SYBR Green DNA, 72 h; series mostly up to 28.7 µM
How it was run: as §1

CP203 = experiment: as above; details: P. falciparum in erythrocytes, SYBR Green DNA, 72 h; series mostly up to 28.7 µM
How it was run: as §1

CP211 = experiment: as above; details: P. falciparum in erythrocytes, SYBR Green DNA, 72 h; series mostly up to 28.7 µM
How it was run: as §1

CP215 = experiment: as above; details: P. falciparum in erythrocytes, SYBR Green DNA, 72 h; series mostly up to 28.7 µM
How it was run: as §1

CP217 = experiment: as above; details: P. falciparum in erythrocytes, SYBR Green DNA, 72 h; series mostly up to 28.7 µM
How it was run: as §1

CP237 = experiment: as above; details: P. falciparum in erythrocytes, SYBR Green DNA, 72 h; series mostly up to 28.7 µM
How it was run: as §1

CP238 = experiment: as above; details: P. falciparum in erythrocytes, SYBR Green DNA, 72 h; series mostly up to 28.7 µM
How it was run: as §1

[2] = qHTS drug screen for cell cycle checkpoint inhibitors in PARPi-resistant BRCA-mutant ovarian cancer cell lines. (AID 1963452; calls by dose curve); details: PEO1/OlaR viability, CellTiter-Glo luminescence, 96 h, stronger effect = lower value
How it was run: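 PEO1, PEO4 and PEO1/OlaR ovarian cancer cells, 600 per well, exposed 96 h at 37C to a dilution series. Viability read by CellTiter-Glo luminescence, normalized to DMSO and empty wells; activity summarized as Z-AUC.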

[3] = measured here: PEO1 parental Z-AUC

CCCCCC[C@@H](O)C/C=C\CCCCCCCC(=O)O
inactive: activity, negative = inhibition ([1]; parasite line A) -10.4% | activity, negative = inhibition ([1]; parasite line B) -8.48% | Potency (3D7) | Potency (7G8) | Potency (AA1029) | Potency (AS120) | Potency (ATS189) | Potency (ATS95) | Potency (C2A) | Potency (CP185) | Potency (CP191) | Potency (CP192) | Potency (CP194) | Potency (CP201) | Potency (CP203) | Potency (CP211) | Potency (CP215) | Potency (CP217) | Potency (CP237) | Potency (CP238)

CCN1/C(=C/C(C)=O)Sc2ccc(OC)cc21
0.802: Z-AUC ([2]; measured here: PEO4 Z-AUC)
inactive: Z-AUC [2] 0.945
0.672: Z-AUC [2, 3]

COc1cc(SC)ccc1C(=O)N1CCC(Cc2ccccc2)CC1
inactive: Z-AUC [2] 0.323
1.42: Z-AUC [2, 3]
1.59: Z-AUC ([2]; measured here: PEO4 Z-AUC)

O=C1NC(=O)/C(=C/c2ccc(-c3ccc(F)cc3O)o2)S1
-0.562: Z-AUC [2, 3]
inactive: Z-AUC [2] -1.15
-0.191: Z-AUC ([2]; measured here: PEO4 Z-AUC)

O=C1NC(=O)/C(=C/c2ccc3nccnc3c2)S1
0.611: Z-AUC ([2]; measured here: PEO4 Z-AUC)
inactive: Z-AUC [2] 1.93
0.559: Z-AUC [2, 3]

O=C(/C=C/c1ccc(O)cc1)c1ccc(O)cc1O
0.804: Z-AUC [2, 3]
0.213: Z-AUC ([2]; measured here: PEO4 Z-AUC)
inactive: Z-AUC [2] 0.396

CN[C@H](CC(C)C)C(=O)N[C@H]1C(=O)N[C@@H](CC(N)=O)C(=O)N[C@H]2C(=O)N[C@H]3C(=O)N[C@H](C(=O)N[C@H](C(=O)O)c4cc(O)cc(O)c4-c4cc3ccc4O)[C@H](O)c3ccc(c(Cl)c3)Oc3cc2cc(c3O[C@@H]2O[C@H](CO)[C@@H](O)[C@H](O)[C@H]2O[C@H]2C[C@](C)(N)[C@H](O)[C@H](C)O2)Oc2ccc(cc2Cl)[C@H]1O
inactive: Z-AUC [2] -0.534
-1.21: Z-AUC ([2]; measured here: PEO4 Z-AUC)
-0.325: Z-AUC [2, 3]

COc1cc(CNC(=O)CCCC/C=C/C(C)C)ccc1O
1.46: Z-AUC ([2]; measured here: PEO4 Z-AUC)
1.45: Z-AUC [2, 3]
inactive: Z-AUC [2] 1.64 | activity, negative = inhibition ([1]; parasite line A) -2.8% | activity, negative = inhibition ([1]; parasite line B) 8.8% | Potency (3D7) | Potency (7G8) | Potency (AA1029) | Potency (AS120) | Potency (ATS189) | Potency (ATS95) | Potency (C2A) | Potency (CP185) | Potency (CP191) | Potency (CP192) | Potency (CP194) | Potency (CP201) | Potency (CP211) | Potency (CP215) | Potency (CP217) | Potency (CP237) | Potency (CP238)

N=c1ccn2c(n1)O[C@H]1[C@H](O)[C@@H](CO)O[C@H]12
-1.24: Z-AUC [2, 3]
inactive: Z-AUC [2] -1.72 | activity, negative = inhibition ([1]; parasite line A) 4.44% | activity, negative = inhibition ([1]; parasite line B) 4.16% | Potency (3D7) | Potency (7G8) | Potency (AA1029) | Potency (AS120) | Potency (ATS189) | Potency (ATS95) | Potency (C2A) | Potency (CP185) | Potency (CP191) | Potency (CP192) | Potency (CP194) | Potency (CP201) | Potency (CP211) | Potency (CP215) | Potency (CP217) | Potency (CP237) | Potency (CP238)
0.152: Z-AUC ([2]; measured here: PEO4 Z-AUC)

O=C1CC[C@@H](C(=O)N2CSC[C@H]2C(=O)O)N1 ([pGlu]-[Thz]-OH)
inactive: activity, negative = inhibition ([1]; parasite line A) 14.8% | activity, negative = inhibition ([1]; parasite line B) 2.84% | Potency (3D7) | Potency (7G8) | Potency (AA1029) | Potency (AS120) | Potency (ATS189) | Potency (ATS95) | Potency (C2A) | Potency (CP185) | Potency (CP191) | Potency (CP192) | Potency (CP194) | Potency (CP201) | Potency (CP203) | Potency (CP211) | Potency (CP215) | Potency (CP217) | Potency (CP237) | Potency (CP238)

O=S(=O)(c1cccc2c(I)cccc12)N1CCCNCC1
inactive: Z-AUC [2] -0.863
-0.557: Z-AUC [2, 3]
-0.682: Z-AUC ([2]; measured here: PEO4 Z-AUC)

C[N+]1(C)C2CC(OC(=O)[C@H](CO)c3ccccc3)CC1C1OC12 (stereo not given in full)
1.91: Z-AUC [2, 3]
2.01: Z-AUC ([2]; measured here: PEO4 Z-AUC)
inactive: Z-AUC [2] 1.57

CC[C@H]1OC(=O)[C@H](C)[C@@H](O[C@H]2C[C@@](C)(OC)[C@@H](O)[C@H](C)O2)[C@H](C)[C@@H](O[C@@H]2O[C@H](C)C[C@H](N(C)C)[C@H]2O)[C@](C)(O)C[C@@H](C)C(=O)[C@H](C)[C@@H](O)[C@]1(C)O
inactive: Z-AUC [2] 1.12
1.27: Z-AUC ([2]; measured here: PEO4 Z-AUC)
0.909: Z-AUC [2, 3]

CCOC(=O)N1CCN(/[N+]([O-])=N/Oc2ccc([N+](=O)[O-])cc2[N+](=O)[O-])CC1
1.39: Z-AUC ([2]; measured here: PEO4 Z-AUC)
1.72: Z-AUC [2, 3]
inactive: Z-AUC [2] 1.46

COc1cc(/C=C/C(=O)CC(=O)/C=C/c2ccc(O)c(OC)c2)ccc1O
active: Potency (3D7) 10 µM | Potency (7G8) 11.2 µM | Potency (C2A) 10 µM | Potency (CP215) 16.9 µM
-0.396: Z-AUC [2, 3]
-0.434: Z-AUC ([2]; measured here: PEO4 Z-AUC)
inactive: Z-AUC [2] -0.374

N.N.O=C(O)C1(C(=O)O)CCC1.[Pt]
inactive: Z-AUC [2] 1.36
0.632: Z-AUC [2, 3]
0.869: Z-AUC ([2]; measured here: PEO4 Z-AUC)

CC1(C)[C@@H](O)CC[C@]2(C)[C@H]3C(=O)C=C4[C@@H]5C[C@@](C)(C(=O)O)CC[C@]5(C)CC[C@@]4(C)[C@]3(C)CC[C@@H]12
0.997: Z-AUC ([2]; measured here: PEO4 Z-AUC)
1.38: Z-AUC [2, 3]
inactive: Z-AUC [2] 0.796 | activity, negative = inhibition ([1]; parasite line A) -3.83% | activity, negative = inhibition ([1]; parasite line B) -0.325% | Potency (3D7) | Potency (7G8) | Potency (AA1029) | Potency (AS120) | Potency (ATS189) | Potency (ATS95) | Potency (C2A) | Potency (CP185) | Potency (CP191) | Potency (CP192) | Potency (CP194) | Potency (CP201) | Potency (CP203) | Potency (CP211) | Potency (CP215) | Potency (CP217) | Potency (CP237) | Potency (CP238)

O=C(O)[C@H](O)[C@@H](O)[C@H](O)[C@H](O)CO
inactive: activity, negative = inhibition ([1]; parasite line A) 1.4% | activity, negative = inhibition ([1]; parasite line B) 5.65% | Potency (3D7) | Potency (7G8) | Potency (AA1029) | Potency (AS120) | Potency (ATS189) | Potency (ATS95) | Potency (C2A) | Potency (CP185) | Potency (CP191) | Potency (CP192) | Potency (CP194) | Potency (CP201) | Potency (CP203) | Potency (CP211) | Potency (CP215) | Potency (CP217) | Potency (CP237) | Potency (CP238)

N#C/C(=C\c1ccc(O)c(O)c1)C(=O)NCc1ccccc1
inactive: Z-AUC [2] 1.6
1.01: Z-AUC [2, 3]
0.772: Z-AUC ([2]; measured here: PEO4 Z-AUC)

Nc1c(CC(=O)O)cccc1C(=O)c1ccc(Br)cc1
inactive: activity, negative = inhibition ([1]; parasite line A) 12.5% | activity, negative = inhibition ([1]; parasite line B) 11.2% | Potency (3D7) | Potency (7G8) | Potency (AA1029) | Potency (AS120) | Potency (ATS189) | Potency (ATS95) | Potency (C2A) | Potency (CP185) | Potency (CP191) | Potency (CP192) | Potency (CP194) | Potency (CP201) | Potency (CP203) | Potency (CP211) | Potency (CP215) | Potency (CP217) | Potency (CP237) | Potency (CP238)
